Consider seven compounds from PubChem BioAssay (Tox21).

A short description of experiment [1]: Nuclear factor erythroid 2-related factor 2/antioxidant responsive element (Nrf2/ARE) small molecule agonists: luciferase reporter gene qHTS assay in human keratinocytes (AID 1919969; also: nearly all actives have a fitted effect of over 35% in size; also: potency is read from the fitted curve at half-maximal effect). (Reporter assays use an easily measured gene product as a stand-in for the process of interest.)
The target of experiment [2] is Gonadotropin-releasing hormone receptor (Homo sapiens) (UniProt P30968). The experiment in a line: Human gonadotropin-releasing hormone receptor (GnRHR) small molecule agonists, calcium flux assay in GnRHR-HEK293 cells (AID 1920063). Also: nearly all actives have a fitted effect of over 35% in size. Also: potency is read from the fitted curve at half-maximal effect. The gist of the method:
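HEK293 cells stably expressing human GnRHR were dye-loaded for 1 h at 37 C. Compound was added in agonist mode and fluorescence (Ex/Em 480/540) recorded kinetically for 3 min. Fifteen concentrations, triplicates.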
A general note: Calcium assays in cells follow changes in intracellular calcium, usually with a dye or a luminescent sensor.

Experiment [3] in a line: G protein-coupled receptor (GPCR) small molecule agonists, calcium flux assay: HEK293 wild type cell line counter screen (AID 1920065). Also: potency is read from the fitted curve at half-maximal effect. The gist of the method: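 Wild-type HEK293 cells plated 18 h, loaded with calcium dye 1 h at 37 C, then compounds added in agonist mode (ATP as positive control). Kinetic fluorescence Ex/Em 480/540 recorded 3 min at 1 sec intervals; 15 concentrations, triplicate.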

Experiment [4] in a line: p53 small molecule agonists, cell-based qHTS assay: qHTS cell viability counter screen (AID 1963581). Also: nearly all actives have a fitted effect of over 45% in size. Also: potency is read from the fitted curve at half-maximal effect. The gist of the method:
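p53RE-bla HCT-116 cells, compounds added 5 h after plating and incubated 16 h at 37 C. Cytotoxicity measured in the same wells as intracellular ATP by CellTiter-Glo luminescence after 30 min at room temperature.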
On the technique in general: Quantitative high-throughput screening tests each substance at several concentrations.

Experiment [5] has as its target 5-hydroxytryptamine receptor 2A (Homo sapiens) (UniProt P28223). The experiment in a line: 5-hydroxytryptamine receptor 2A (HTR2A) small molecule antagonists, cell-based qHTS assay (AID 1963586). Also: nearly all actives have a fitted effect of over 45% in size. The gist of the method: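 Antagonist-mode intracellular calcium assay: DOI (4 nM) added after 5 min compound pre-incubation at room temperature to dye-loaded HTR2A-CHO cells. Fluorescence followed for 3 min, sampled every second.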

The target is the same in experiment [6]. The experiment can be described thus: 5-hydroxytryptamine receptor 2A (HTR2A) small molecule agonists, cell-based qHTS assay (AID 1963587). Also: nearly all actives have a fitted effect of over 30% in size. Also: potency is read from the fitted curve at half-maximal effect. The gist of the method:
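HTR2A-CHO cells, plated 18 h at 37 C/5% CO2, dye-loaded 1 h at 37 C; compounds in DMSO added by pin tool (agonist mode). Intracellular calcium flux read as kinetic fluorescence on FDSS over 2 min at 1 s intervals.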

The target in experiment [7] is Muscarinic acetylcholine receptor M1 (Homo sapiens) (UniProt P11229). The experiment in a line: Cholinergic receptor muscarinic 1 (CHRM1) small molecule antagonists, cell-based qHTS assay (AID 1963588). Also: nearly all actives have a fitted effect of over 40% in size. The gist of the method:
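CHRM1-CHO calcium-flux assay, antagonist mode. Cells were seeded 18 h, dye-loaded 1 h at 37 C and given compound for 5 min at RT, then acetylcholine was added at 50nM. FDSS fluorescence was read 3 min; 15 concentrations, three runs.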

Experiment [8] has the same target. The experiment can be described thus: Cholinergic receptor muscarinic 1 (CHRM1) small molecule agonists, cell-based qHTS assay (AID 1963589). Also: nearly all actives have a fitted effect of over 35% in size. The gist of the method: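 CHO cells stably expressing human CHRM1 were loaded with calcium dye for 1 h at 37 C, then compound was added in agonist mode. Intracellular calcium fluorescence was followed kinetically at 1 s intervals. Fifteen concentrations were tested in three independent runs.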

Experiment [9] can be described thus: cAMP Responsive Elements (CRE) small molecule agonists, cell-based qHTS assay (AID 1963590). The gist of the method:
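CRE-bla HEK 293T cells, 2,000/well in DMEM with 10% dialyzed FBS and 25 mM HEPES, pre-incubated 18 h at 37 C, then exposed to compound 3 h at 37 C. Beta-lactamase reporter read with LiveBLAzer B/G FRET substrate after 2 h at room temperature.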

The nature of experiment [10]: cAMP Responsive Elements (CRE) small molecule antagonists, cell-based qHTS assay (AID 1963591; active = well fitted inhibition curve with a large enough effect in the signal ratio in the repeat runs, not every such curve was filed as active; the % refers to the signal ratio). The gist of the method: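 CRE-bla HEK293T cells plated 18 h, then given compound plus NKH477 at 0.25 uM final for 3 h at 37C. Beta-lactamase reporter read with LiveBLAzer B/G FRET substrate after 2 h at room temperature.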
Experiment [11] concerns the target Beta-2 adrenergic receptor (Homo sapiens) (UniProt P07550). The experiment can be described thus: Adrenergic beta2 receptor (ADRB2) small molecule antagonists, cell-based qHTS assay (AID 1963592). Also: series mostly up to about 92 µM; nearly all actives have a fitted effect of over 50% in size. The gist of the method:
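Cells (CHO, stable ADRB2 overexpression) incubated 18-20hr at 37C; compounds added from DMSO; agonist mix (1nM isoproterenol, 100uM IBMX, 25uM Ro-20-1724) added; 0.5hr RT; d2-cAMP and anti-cAMP-cryptate added; 1hr RT; 665/615 nm read.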

For experiment [12] the target is unchanged. The experiment can be described thus: Adrenergic beta2 receptor (ADRB2) small molecule agonists, cell-based qHTS assay (AID 1963593).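 Also: CHO cells stably overexpressing human ADRB2.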 The gist of the method:
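CHO cells stably over-expressing ADRB2 were plated overnight at 37C, then dosed with compounds plus a stimulation mix containing 100uM IBMX and 25uM Ro-20-1724 for 0.5hr at room temperature. cAMP was measured by HTRF competition, 1hr.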

In experiment [13] the target is D(2) dopamine receptor (Homo sapiens) (UniProt P14416). The experiment can be described thus: Dopamine D2 receptor (DRD2) small molecule agonists, cell-based qHTS assay (AID 1963594). Also: nearly all actives have a fitted effect of over 35% in size. The gist of the method:
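HEK293 cells stably expressing DRD2 were cultured 24 h at 37 C, then given Ro20-1724 (0.1 mM final) and compounds for 10 min at room temperature. NKH477 (200nM) was then added for 30 min. cAMP was read by HTRF.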

For experiment [14] the target is unchanged. The experiment can be described thus: Dopamine D2 receptor (DRD2) small molecule antagonists, cell-based qHTS assay (AID 1963595; active = well fitted inhibition curve with a large enough effect in the signal ratio in the repeat runs, with a control signal flat; the % refers to the signal ratio; also: potency is read from the fitted curve at half-maximal effect). The gist of the method:
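Human DRD2 antagonist qHTS measuring cAMP by HTRF. The cells are exposed to compound for 10 min, then to NKH477 (200 nM) and quinpirole (12 nM) for 30 min at RT, with Ro20-1724 (0.1 mM) present throughout.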

Experiment [15] can be described thus: p53 small molecule agonists, cell-based qHTS assay with human liver microsomes (AID 1963577). The gist of the method: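 p53RE-bla cells, 4,000/well, compound added after 5 h, with human liver microsomes 0.5 mg/mL and NADPH 0.5 mg/mL final; 16 h at 37 C, then LiveBLAzer 2 h RT, fluorescence.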
Experiment [16] in a line: p53 small molecule agonists, cell-based qHTS assay with human liver microsomes: qHTS cell viability counter screen (AID 1963579). Also: nearly all actives have a fitted effect of over 45% in size. Also: potency is read from the fitted curve at half-maximal effect. The gist of the method:
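p53RE-bla cells, 4,000/well, dosed 5 hours after plating, with human liver microsomes (0.5 mg/mL final) plus NADPH (0.5 mg/mL final), 16 hours at 37 C. Viability read as CellTiter-Glo luminescence after 30 min at room temperature.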

A short description of experiment [17]: p53 small molecule agonists, cell-based qHTS assay with rat liver microsomes: qHTS cell viability counter screen (AID 1963580). Also: nearly all actives have a fitted effect of over 45% in size. Also: potency is read from the fitted curve at half-maximal effect. The gist of the method: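 p53RE-bla HCT-116 cells (4,000/well) rested 5 h at 37 C, then given Tox21 compounds in DMSO with rat liver microsomes (0.5 mg/mL final) plus NADPH (0.5 mg/mL final) for 16 h at 37 C. Viability read by CellTiter-Glo luminescence after 30 min at room temperature.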

Experiment [18] has as its target KiSS-1 receptor (Homo sapiens) (UniProt Q969F8). The experiment can be described thus: Human kisspeptin (KISS1R) small molecule agonists, calcium flux assay in KISS1R-HEK293 cells (AID 1920064; active = well fitted activation curve with a large enough effect in the repeat runs; also: potency is read from the fitted curve at half-maximal effect). The gist of the method:
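HEK293 cells stably expressing human KISS1R were loaded with calcium dye for 1 h at 37 C, then given compound; fluorescence (Ex/Em 480/540) was read kinetically for 3 min. Fifteen concentrations, triplicate.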

The nature of experiment [19]: p53 small molecule agonists, cell-based qHTS assay with rat liver microsomes (AID 1963578). The gist of the method:
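p53RE-bla cells, 4,000/well, pre-incubated 5 h, then given compounds plus rat liver microsomes (0.5 mg/mL final) and NADPH (0.5 mg/mL final). Incubation 16 h at 37 C; beta-lactamase reporter read by LiveBLAzer fluorescence after 2 h at room temperature.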

The nature of experiment [20]: p53 small molecule agonists, cell-based qHTS assay (AID 1963582; active = well fitted activation curve with a large enough effect in the signal ratio in the repeat runs, not every such curve was filed as active; the % refers to the signal ratio). The gist of the method: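 p53RE-bla reporter cells, compounds added in DMSO after 5 h plating, incubated 16 h at 37 C. Beta-lactamase read via 2 h room-temperature LiveBLAzer B/G FRET substrate, fluorescence intensity.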

Values without a mark were called inactive. Inconclusive results are not listed. Activity calls are given as the source filed them. Unless noted, calls follow the shape of the full dose curve.
% is scaled to controls: 0 for no effect and ±100 for the full control effect.

Sequence of KiSS-1 receptor (Homo sapiens) (Q969F8 whole entry, looked up): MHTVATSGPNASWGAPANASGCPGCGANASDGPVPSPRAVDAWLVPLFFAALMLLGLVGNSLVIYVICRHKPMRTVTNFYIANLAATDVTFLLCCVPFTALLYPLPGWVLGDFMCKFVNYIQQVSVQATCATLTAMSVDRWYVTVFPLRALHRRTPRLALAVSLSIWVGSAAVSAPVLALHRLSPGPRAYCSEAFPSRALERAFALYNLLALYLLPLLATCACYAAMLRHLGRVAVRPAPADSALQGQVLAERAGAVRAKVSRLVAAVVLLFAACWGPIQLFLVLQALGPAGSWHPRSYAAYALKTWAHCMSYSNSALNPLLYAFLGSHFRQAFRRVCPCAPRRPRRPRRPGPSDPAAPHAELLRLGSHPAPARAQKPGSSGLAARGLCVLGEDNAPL
Sequence of D(2) dopamine receptor (Homo sapiens) (P14416 whole entry, looked up): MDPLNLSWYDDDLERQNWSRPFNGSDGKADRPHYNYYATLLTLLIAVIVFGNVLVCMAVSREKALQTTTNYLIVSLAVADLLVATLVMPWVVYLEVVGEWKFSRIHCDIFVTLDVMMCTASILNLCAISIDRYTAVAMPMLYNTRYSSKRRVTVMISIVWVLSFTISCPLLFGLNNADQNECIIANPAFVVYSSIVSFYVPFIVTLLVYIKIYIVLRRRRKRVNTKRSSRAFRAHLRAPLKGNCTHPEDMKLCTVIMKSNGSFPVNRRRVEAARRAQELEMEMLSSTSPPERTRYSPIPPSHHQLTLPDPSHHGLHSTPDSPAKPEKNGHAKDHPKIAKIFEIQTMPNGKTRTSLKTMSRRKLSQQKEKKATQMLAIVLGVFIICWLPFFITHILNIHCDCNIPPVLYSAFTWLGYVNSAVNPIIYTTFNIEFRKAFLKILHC
Sequence of Gonadotropin-releasing hormone receptor (Homo sapiens) (P30968 whole entry, looked up): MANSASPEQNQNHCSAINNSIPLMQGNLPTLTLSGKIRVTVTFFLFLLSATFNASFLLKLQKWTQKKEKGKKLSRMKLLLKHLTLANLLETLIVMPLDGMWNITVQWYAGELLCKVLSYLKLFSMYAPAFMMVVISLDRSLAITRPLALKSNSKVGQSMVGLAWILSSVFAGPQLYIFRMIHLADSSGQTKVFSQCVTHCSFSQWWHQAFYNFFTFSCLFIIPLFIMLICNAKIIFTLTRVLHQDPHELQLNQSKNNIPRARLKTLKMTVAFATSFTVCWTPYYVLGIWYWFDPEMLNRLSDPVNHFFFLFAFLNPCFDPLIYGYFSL
Sequence of Beta-2 adrenergic receptor (Homo sapiens) (P07550 whole entry, looked up): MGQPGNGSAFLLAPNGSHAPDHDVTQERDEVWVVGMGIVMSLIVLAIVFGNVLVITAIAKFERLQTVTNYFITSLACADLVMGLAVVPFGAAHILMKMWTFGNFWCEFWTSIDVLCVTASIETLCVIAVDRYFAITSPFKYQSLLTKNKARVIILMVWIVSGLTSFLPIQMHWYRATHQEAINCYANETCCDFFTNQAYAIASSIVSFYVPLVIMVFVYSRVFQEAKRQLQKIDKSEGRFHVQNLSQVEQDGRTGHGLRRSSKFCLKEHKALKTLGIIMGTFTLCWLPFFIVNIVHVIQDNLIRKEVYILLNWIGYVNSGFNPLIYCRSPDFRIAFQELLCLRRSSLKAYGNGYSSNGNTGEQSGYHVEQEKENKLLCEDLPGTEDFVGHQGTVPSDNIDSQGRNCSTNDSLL
Sequence of 5-hydroxytryptamine receptor 2A (Homo sapiens) (P28223 whole entry, looked up): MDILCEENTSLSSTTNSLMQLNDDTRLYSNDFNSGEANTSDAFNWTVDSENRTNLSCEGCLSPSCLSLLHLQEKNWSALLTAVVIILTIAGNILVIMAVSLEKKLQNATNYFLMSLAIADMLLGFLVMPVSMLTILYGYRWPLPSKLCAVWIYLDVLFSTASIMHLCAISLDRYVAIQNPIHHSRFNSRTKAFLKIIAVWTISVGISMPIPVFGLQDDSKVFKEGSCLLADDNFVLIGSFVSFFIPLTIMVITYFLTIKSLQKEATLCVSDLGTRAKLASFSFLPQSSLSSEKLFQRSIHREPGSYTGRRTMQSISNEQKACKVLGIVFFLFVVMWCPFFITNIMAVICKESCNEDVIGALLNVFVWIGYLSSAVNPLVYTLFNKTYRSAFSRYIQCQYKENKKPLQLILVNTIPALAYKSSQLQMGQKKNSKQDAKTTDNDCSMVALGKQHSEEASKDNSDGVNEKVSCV
Sequence of Muscarinic acetylcholine receptor M1 (Homo sapiens) (P11229 whole entry, looked up): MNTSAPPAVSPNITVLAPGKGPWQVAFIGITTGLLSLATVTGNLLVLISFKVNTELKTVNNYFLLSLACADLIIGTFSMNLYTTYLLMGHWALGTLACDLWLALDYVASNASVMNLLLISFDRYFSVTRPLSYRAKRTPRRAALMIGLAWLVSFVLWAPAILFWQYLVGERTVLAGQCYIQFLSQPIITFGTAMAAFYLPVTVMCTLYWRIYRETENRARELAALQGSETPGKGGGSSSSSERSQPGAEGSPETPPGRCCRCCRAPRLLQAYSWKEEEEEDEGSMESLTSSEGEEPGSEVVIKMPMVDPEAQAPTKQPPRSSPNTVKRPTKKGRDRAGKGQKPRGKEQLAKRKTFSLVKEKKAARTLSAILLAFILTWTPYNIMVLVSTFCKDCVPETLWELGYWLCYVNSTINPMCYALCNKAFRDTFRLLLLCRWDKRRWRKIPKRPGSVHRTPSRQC

`N#Cc1ccccc1C#N`: the Potency entry in [1], in [2], in [3], in [4], in experiment [5] and in [6] was “inactive” throughout. Besides, the Potency result in [7], in experiment [8], in experiment [9], in experiment [10], in [11] and in experiment [12] was “inactive” throughout. The Potency result in [13] and in experiment [14] was “inactive” each time.
Regarding `Nc1ccc2c(c1)CN1C(=O)c3ccccc3C1=N2`, the Potency in experiment [1] is 0.13 µM (active); in experiment [2], 6.57 µM (active); in experiment [6] it was 10.4 µM (active). The activation in experiment [15] is 5.53% [at 13.5 µM]; in [12] it was 25.8% [at 19 µM]. The activity change, negative = cytotoxicity in experiment [16] is -28.3% [at 13.5 µM]; in experiment [17], -20.3% [at 13.5 µM]. Further, the activity, negative = inhibition in experiment [7] was 0.434% [at 12.6 µM]. The activity change, negative = inhibition in [11] is -18.2% [at 19 µM].
With `C=C[C@](C)(O)CC[C@@H]1[C@@]2(C)CCCC(C)(C)[C@@H]2CC[C@@]1(C)O`, the Potency result in experiment [1], in experiment [18], in experiment [3], in experiment [15], in [19] and in experiment [5] was “inactive” in each case. For the same compound, the Potency result in experiment [6], in experiment [7], in experiment [8], in experiment [10] and in experiment [13] was “inactive” throughout. Besides, the Potency in experiment [16] was 32.4 µM (active); in experiment [17] it was 45.8 µM (active); in experiment [4], 9.13 µM (active); in experiment [14] it was 43.3 µM (active).
For the compound `CCCC(C)CC` (centres undefined), the Potency result in experiment [1], in experiment [2], in experiment [3], in experiment [19], in experiment [17] and in experiment [4] was “inactive” in each case. Also, the Potency entry in experiment [5], in [6], in [7], in experiment [8], in experiment [9] and in [10] was “inactive” each time. Also, the Potency entry in experiment [11], in experiment [13] and in experiment [14] was “inactive” throughout.
`COc1cc2ncnc(Nc3cccc(Cl)c3)c2cc1OC`: the activity, positive = activation in experiment [1] was -25.9% [at 19 µM]. The activation in [18] was 1.01% [at 15.8 µM]; in experiment [3], -0.385% [at 11.8 µM]; in experiment [15], -11.3% [at 13.5 µM]; in experiment [19], -0.041% [at 13.6 µM]; in [20], -4.37% [at 13.5 µM]; in experiment [6] it was -3.99% [at 15.9 µM]. Also, the values for the activation in [8] and in experiment [13] were -1.11% [at 15.8 µM] and -4.16% [at 19 µM], respectively. For the same compound, the activity change, negative = cytotoxicity in [16] was -15.6% [at 13.5 µM]; in experiment [4] it was -12.1% [at 13.5 µM]. In addition, the results for the activity, negative = inhibition in experiment [5] and in [7] were 2.95% [at 12.7 µM] and -4.44% [at 12.6 µM], respectively. The activity change, negative = inhibition in [11] is -2.49% [at 19 µM]; in experiment [14], -0.58% [at 18.9 µM].
As for `Nc1ccn(C2CO[C@H](CO)O2)c(=O)n1` (some centres undefined), the Potency entry in experiment [1], in experiment [15], in [19], in experiment [16], in experiment [17] and in experiment [4] was “inactive” in each case. For the same compound, the Potency result in [7], in experiment [10], in [11], in experiment [12], in experiment [13] and in experiment [14] was “inactive” throughout. In addition, the Potency in experiment [18] was 6.74 µM (active); in [3], 16.9 µM (active); in [6], 7.56 µM (active).
In the case of `c1ccc(CN(Cc2ccccc2)Cc2ccccc2)cc1`, the Potency in experiment [1] was 54.4 µM (active). The Potency result in [2], in [3], in [16], in experiment [17], in experiment [4] and in experiment [5] was “inactive” throughout. The Potency entry in [6], in experiment [7], in experiment [8], in [9], in [10] and in [11] was “inactive” in each case. Besides, the Potency result in [12], in [13] and in [14] was “inactive” each time.
